Compound activity as filed in PubChem BioAssay.
SMARCA2 act: SMARCA2 (BRM) function activators, primary screen, cell-based, luminescence, high throughput; activation, % at 9.1 µM; MG213 cells, MMTV-luciferase reporter, dexamethasone, overnight; AID 652017, 2013; 1% of 370,000 active; in the data active means activation above about 7.8%;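 further: 0% = vehicle wells and 100% = reference activator wells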
hgDAF-12 ag: H. glycines DAF-12 receptor agonists, primary screen, cell-based, luminescence, HEK293, GAL4 fusion, UAS-luciferase; AID 687014, 2013; Nuclear hormone receptor DAF-12 (Heterodera glycines), GAL4 fusion; 1.8% of 370,000 active; HEK293 GAL4-hgDAF12 UAS-luciferase reporter, agonist luminescence; normalized to butyrate control; activation, % at 6.8 µM;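 active means activation above a cutoff set at the mean of all screened compounds plus 3 SD, cut at about 10% in these data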;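 further: 0% = DMSO wells and 100% = sodium butyrate wells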
DAX1 inh-1: DAX1 (NR0B1) inhibitors, primary screen, cell-based, HEK293, Gal4-DAX1, luciferase luminescence. HEK293 Gal4-DAX1 luciferase reporter. inhibition, % at 6.75 µM. 0.99% of 340,000 active. AID 504766, 2011;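 active means inhibition above the mean over all tested compounds plus 3 SD, cut at about 4.2% in these data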;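 further: 0% = DAX1-transfected cells with DMSO and 100% = empty-vector control cells with DMSO; inhibition shows as a rise in luminescence from relieved DAX1 repression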
Target sequence (P51843 207-470 limits assumed): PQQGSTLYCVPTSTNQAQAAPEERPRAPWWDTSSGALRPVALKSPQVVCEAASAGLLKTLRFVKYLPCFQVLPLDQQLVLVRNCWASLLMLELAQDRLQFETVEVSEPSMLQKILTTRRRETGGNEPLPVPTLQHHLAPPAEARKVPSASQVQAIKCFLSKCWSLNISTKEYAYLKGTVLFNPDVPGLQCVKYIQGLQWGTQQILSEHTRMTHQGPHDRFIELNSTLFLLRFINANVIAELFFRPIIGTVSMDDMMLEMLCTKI
hcDAF-12 act: H. contortus DAF-12 nuclear receptor activators, primary screen, cell-based, luminescence, HEK293, lit1-tk-luc reporter; HEK293 hcDAF-12 lit1-tk-luc reporter; 0% DMSO, 100% Δ7-dafachronic acid; activation, % at 6.8 µM; 1.4% of 370,000 active; AID 652067, 2013;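 active means activation above the mean of all tested compounds plus 3 SD, cut at about 5.5% in these data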;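 further: 100% = response to 3 µM Δ7-dafachronic acid high control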
DAX1 inh-2: DAX1 (NR0B1) inhibitors on StAR promoter, primary screen, cell-based, luminescence, SF-1 (NR5A1), full-length DAX-1; inhibition, % at 6.8 µM; HEK293T StAR-luciferase reporter, SF-1/DAX-1 repression relief; 1.1% of 370,000 active;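 active means inhibition above the mean over all tested compounds plus 3 SD, cut at about 3.6% in these data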;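 further: 0% = DAX-1 cells with DMSO and 100% = cells lacking DAX-1 with DMSO; higher inhibition means more luminescence from relief of DAX-1 repression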
ssDAF-12 act: S. stercoralis DAF-12 nuclear receptor activators, primary screen, cell-based, luminescence, HEK293, GRIP1 co-expression, lit1-tk-luc; Nuclear hormone receptor DAF-12 (Strongyloides stercoralis); HEK293 ssDAF-12/GRIP1 lit1-tk-luc reporter; % of 3 µM dafachronic acid response; activation, % at 6.8 µM; 1% of 370,000 active;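 active means activation above the mean over all tested compounds plus 3 SD, cut at about 0.9% in these data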;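 further: 0% = DMSO-only wells and 100% = 3 µM delta7-dafachronic acid wells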
DAX1 inh confirm: DAX1 (NR0B1) inhibitors relieving SF-1 repression, confirmation, cell-based, luminescence, HEK293T, full-length DAX-1, SF-1 activated StAR promoter. shares compounds with DAX1 inh-2. HEK293T StAR-promoter luciferase reporter, SF-1/DAX-1 repression. inhibition, % at 6.8 µM. 87% of 2,400 active;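 active means inhibition above the average of every tested compound plus 3 SD, cut at about 3.8% in these data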;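 further: 0% = DAX-1 cells with DMSO and 100% = no DAX-1 control cells with DMSO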
SF1 AF2mut Luc: StAR reporter signal changes without DAX1, counter-screen for DAX1 inhibitor project, cell-based, luminescence, AF-2 mutant SF-1, transactivation; shares compounds with DAX1 inh-2; inhibition, % at 6.8 µM; HEK293 StAR-luciferase, SF-1 AF2 mutant; 78% of 2,400 active;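 active means inhibition above the mean of all tested compounds plus 3 SD, cut at about 3% in these data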;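 further: 0% = DAX-1 transfected cells with DMSO and 100% = cells without DAX-1 with DMSO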
LXRb hcDAF ctr: LXR agonists, Gal4 luciferase reporter, confirmation, counter-screen for hcDAF-12 agonist project, cell-based, luminescence, HEK293, H. contortus campaign; shares compounds with hcDAF-12 act; HEK293 Gal4-LXR tk-luc reporter, 24 h; normalized: DMSO 0%, positive control 100%; activation, % at 6.8 µM; 3,400 tested, under 10 active; AID 743027, 2013;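 active means mean percent activation of the reporter above a cutoff set as the average over tested compounds plus their standard deviation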
hcDAF12 ag: H. contortus DAF-12 receptor agonists, confirmation, cell-based, luminescence, HEK293, lit1-tk-luc, triplicate; shares compounds with hcDAF-12 act; HEK293 hcDAF-12 lit1-tk-luc reporter; % of Δ7-dafachronic acid response; activation, % at 6.8 µM; 61% of 3,400 active; AID 743032, 2013;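 active means mean activation across triplicate tests above the threshold derived from the earlier primary screen, cut at about 5.5% in these data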;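 further: 0% = DMSO only wells and 100% = 3 µM Δ7-dafachronic acid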
hgDAF12 conf: H. glycines DAF-12 receptor agonists, confirmation, cell-based, luminescence, HEK293, GAL4-LBD fusion. shares compounds with hgDAF-12 ag. HEK293 GAL4-hgDAF12 luciferase reporter, agonist mode; percent of butyrate response. activation, % at 6.8 µM. 80% of 3,300 active;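 active means mean activation over triplicate wells above the hit cutoff derived from the earlier primary screen, cut at about 11% in these data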;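 further: 0% = DMSO low control and 100% = 2 mM sodium butyrate high control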
LXRb DAF12 ctr: LXR agonists, Gal4 luciferase reporter, confirmation, counter-screen for hgDAF-12 agonist project, cell-based, luminescence, HEK293, H. glycines campaign; 3,300 tested, under 10 active; activation, % at 6.8 µM; shares compounds with hgDAF-12 ag; 24 h;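 active means mean activation of the triplicate above a set limit carried over from the primary screen, none filed active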
Numbers without * were called inactive; · = no result shown. The list is not random: actives were taken first. Their share in the collection is about 4.8%.

SMILES	SMARCA2 act	hgDAF-12 ag	DAX1 inh-1	hcDAF-12 act	DAX1 inh-2	ssDAF-12 act	DAX1 inh confirm	SF1 AF2mut Luc	hgDAF12 conf	LXRb DAF12 ctr	others
N/C(=N\N=C\c1cccc(O)c1)c1nonc1N	-1.0	20.4*	-0.8	13.5*	7.2*	3.2*	14.9*	10.6*	16.9*	1.0	LXRb hcDAF ctr=2.4;hcDAF12 ag=9.0*
Cc1ccc(N/C=C/C(=O)c2cccs2)cc1C	5.1	30.0*	·	20.8*	6.7*	2.6*	18.3*	6.0*	18.0*	1.3	LXRb hcDAF ctr=2.0;hcDAF12 ag=25.3*
COC(=O)[C@]12C[C@H](CC(=O)N3CCN(C(=O)c4ccco4)CC3)C(=O)N(Cc3cccc4ccccc34)C1=C[C@H](C(C)C)O[C@@H]2C1CC1	-1.4	-2.5	·	-3.1	0.1	-1.5	·	·	·	·
O=C(Nc1nc(-c2nc3ccccc3s2)cs1)C1CC1	1.9	23.0*	1.1	4.9	8.8*	0.0	12.7*	6.4*	15.5*	0.8
O=C(NCCS(=O)(=O)NCCc1ccccc1)c1ccc2c(c1)OCO2	3.7	15.0*	4.3*	5.6*	10.3*	1.1*	7.9*	3.1*	13.9*	0.7
Cc1nc2ccccc2c2c1C(=O)N(c1cccc(C(=O)O)c1)C2=O	2.9	-0.8	-2.0	-2.0	-0.4	-0.5	·	·	·	·
COCc1cc(N2CCN(C(=O)OC(C)(C)C)C[C@H]2C)ccc1N1CC[C@@H](O)C1	-3.3	1.4	·	1.9	-1.9	-1.6	·	·	·	·
CC(C)(C)c1cc(NC(=O)c2ccco2)no1	4.8	13.8*	0.7	13.8*	12.7*	1.0*	12.3*	7.0*	14.9*	0.6	LXRb hcDAF ctr=1.3;hcDAF12 ag=6.2*
CCOc1ncccc1C(=O)OCC(=O)c1cc(C)n(Cc2ccco2)c1C	2.2	5.1	0.3	3.2	1.7	0.0	·	·	·	·
